Assay results reported in PubChem BioAssay.
For part of these data: Measured potencies and affinities stand elsewhere. Activity calls are given as the source filed them. Unless noted, no rule for the calls is given here.

Assays:
[1] = antimalarial activity against Dd2 strain (AID 2302;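 active = growth inhibition above 50% at the single 2 µM test dose, taken to imply half-maximal potency below 2 µM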;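 also: 0% = DMSO untreated growth and 100% = chloroquine plus artemisinin killed control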); conditions: P. falciparum Dd2 in RBCs, LDH growth readout, 72 h; at 2 µM; active compounds read high
[2] = HepG2 cytotoxicity, primary screen, cytotoxicity control for P. falciparum antimalarial project, cell-based, ATP luminescence (AID 2303;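 active = inhibition above 50%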;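 also: 0% = DMSO wells and 100% = digitonin-killed cells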); conditions: HepG2 viability, 24-48 h, at 10 µM, active compounds read high
[3] = molecular target: L-lactate dehydrogenase (Plasmodium falciparum (isolate CDC / Honduras)) (UniProt Q27743); experiment: PfLDH activity inhibition – cell lysate, 3D7 strain, counter-screen for P. falciparum growth inhibition project (AID 2304);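 also: 0% = vehicle and 100% = reference inhibitor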; conditions: P. falciparum 3D7 crude extract, LDH APAD/NBT absorbance; at 2 µM; active compounds read high
[4] = inhibition of 3D7 malaria parasite growth – strain 3D7 (AID 2306);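 also: 0% = DMSO wells and 100% = chloroquine plus artemisinin control wells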; conditions: P. falciparum 3D7 erythrocytic growth, LDH absorbance, 72 h; at 2 µM; active compounds read high
[5] = molecular target: Calcium-dependent protein kinase 1 (Plasmodium falciparum (isolate 3D7)) (UniProt P62344); experiment: PfCDPK1 kinase inhibitors, biochemical, TCAMS library (AID 1159585; cut-off not given, nearly all actives have IC50 up to about 0.98 µM;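 also: inhibitors leave more ATP so luminescence rises with inhibition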); conditions: recombinant PfCDPK1, Kinase-Glo ATP depletion luminescence
[6] = molecular target: Plasmodium falciparum protein kinase 6 (PK6, PF3D7_1337100) (UniProt Q8IDW1); experiment: PfPK6 kinase inhibitors, biochemical, TCAMS library (AID 1159586); conditions: recombinant PfPK6, Kinase-Glo ATP depletion luminescence
[7] = molecular target: Protein kinase 7 (PK7), Plasmodium falciparum 3D7 (PF3D7_0213400) (UniProt Q7YTF7); experiment: inhibition of Plasmodium PK7 catalytic activity – biochemical, TCAMS antimalarial set, Kinase-Glo luminescence (AID 1159587); conditions: recombinant PfPK7, Kinase-Glo ATP depletion luminescence
[8] = molecular target: Calcium-dependent protein kinase 4 (Plasmodium falciparum (isolate 3D7)) (UniProt Q8IBS5); experiment: PfCDPK4 kinase inhibitors, biochemical, TCAMS library (AID 1159588; cut-off not given, nearly all actives have IC50 up to about 0.91 µM); conditions: recombinant PfCDPK4, Kinase-Glo ATP depletion luminescence
Chain of Calcium-dependent protein kinase 4 (Plasmodium falciparum (isolate 3D7)) (Q8IBS5 whole entry, looked up): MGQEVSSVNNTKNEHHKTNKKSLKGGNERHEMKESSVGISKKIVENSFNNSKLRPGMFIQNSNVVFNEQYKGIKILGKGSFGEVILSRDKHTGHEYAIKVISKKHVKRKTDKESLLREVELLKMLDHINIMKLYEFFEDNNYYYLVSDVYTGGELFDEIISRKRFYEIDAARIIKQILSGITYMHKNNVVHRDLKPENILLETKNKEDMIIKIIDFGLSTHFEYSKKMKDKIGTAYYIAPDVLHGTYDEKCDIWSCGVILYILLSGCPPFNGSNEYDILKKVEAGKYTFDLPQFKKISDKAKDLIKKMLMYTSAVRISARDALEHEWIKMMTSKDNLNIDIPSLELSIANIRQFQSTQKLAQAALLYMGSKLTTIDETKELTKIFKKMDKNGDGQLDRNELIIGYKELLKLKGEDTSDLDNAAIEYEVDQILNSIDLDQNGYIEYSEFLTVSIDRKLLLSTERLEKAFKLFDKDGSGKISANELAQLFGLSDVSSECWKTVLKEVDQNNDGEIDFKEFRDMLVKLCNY

Chain of Plasmodium falciparum protein kinase 6 (PK6, PF3D7_1337100) (Q8IDW1 1-305): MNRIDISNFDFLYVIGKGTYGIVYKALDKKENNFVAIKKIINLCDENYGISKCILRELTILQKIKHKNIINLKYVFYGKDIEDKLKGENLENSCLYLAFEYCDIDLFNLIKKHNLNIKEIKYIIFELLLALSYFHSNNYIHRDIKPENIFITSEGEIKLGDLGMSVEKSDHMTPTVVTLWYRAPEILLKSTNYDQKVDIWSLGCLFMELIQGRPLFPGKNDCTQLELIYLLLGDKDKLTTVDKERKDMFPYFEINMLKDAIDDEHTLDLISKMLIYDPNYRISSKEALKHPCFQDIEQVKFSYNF
Chain of Protein kinase 7 (PK7), Plasmodium falciparum 3D7 (PF3D7_0213400) (Q7YTF7 1-343): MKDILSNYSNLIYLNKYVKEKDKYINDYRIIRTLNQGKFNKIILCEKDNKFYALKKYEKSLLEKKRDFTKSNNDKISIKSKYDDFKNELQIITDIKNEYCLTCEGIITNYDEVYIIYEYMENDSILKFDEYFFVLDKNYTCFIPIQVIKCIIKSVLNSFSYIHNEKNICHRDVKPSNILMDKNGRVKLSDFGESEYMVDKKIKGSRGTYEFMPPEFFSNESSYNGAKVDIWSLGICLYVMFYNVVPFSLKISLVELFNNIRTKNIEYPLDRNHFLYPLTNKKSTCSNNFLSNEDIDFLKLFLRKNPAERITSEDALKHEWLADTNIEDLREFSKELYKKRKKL
Chain of Calcium-dependent protein kinase 1 (Plasmodium falciparum (isolate 3D7)) (P62344 whole entry, looked up): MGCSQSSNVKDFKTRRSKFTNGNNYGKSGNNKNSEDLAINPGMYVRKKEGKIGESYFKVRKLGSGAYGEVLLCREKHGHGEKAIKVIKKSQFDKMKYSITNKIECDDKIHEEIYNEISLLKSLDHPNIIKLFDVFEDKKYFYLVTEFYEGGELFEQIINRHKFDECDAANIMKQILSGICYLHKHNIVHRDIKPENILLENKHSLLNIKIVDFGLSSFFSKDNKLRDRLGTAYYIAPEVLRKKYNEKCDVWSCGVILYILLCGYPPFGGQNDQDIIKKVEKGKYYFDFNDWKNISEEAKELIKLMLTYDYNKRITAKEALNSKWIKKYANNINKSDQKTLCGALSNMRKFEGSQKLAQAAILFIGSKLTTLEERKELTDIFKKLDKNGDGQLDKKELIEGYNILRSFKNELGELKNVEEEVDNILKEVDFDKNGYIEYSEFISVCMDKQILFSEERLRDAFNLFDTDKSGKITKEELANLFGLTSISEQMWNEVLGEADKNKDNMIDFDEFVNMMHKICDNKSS
Chain of L-lactate dehydrogenase (Plasmodium falciparum (isolate CDC / Honduras)) (Q27743 whole entry, looked up): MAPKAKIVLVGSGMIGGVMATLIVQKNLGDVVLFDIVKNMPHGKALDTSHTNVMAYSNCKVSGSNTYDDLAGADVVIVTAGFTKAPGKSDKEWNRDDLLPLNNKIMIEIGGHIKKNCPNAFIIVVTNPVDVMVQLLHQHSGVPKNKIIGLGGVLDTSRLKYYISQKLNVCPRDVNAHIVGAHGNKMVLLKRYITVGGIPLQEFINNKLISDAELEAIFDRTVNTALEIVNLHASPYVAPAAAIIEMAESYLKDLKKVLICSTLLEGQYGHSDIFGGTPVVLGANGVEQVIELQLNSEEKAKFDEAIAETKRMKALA

OC1(C(F)(F)F)CC(c2ccccc2)=NN1c1nncc(-c2ccccc2)n1 (stereo unspecified)
active: growth inhibition [4] 99%
inactive: growth inhibition [1] 3% | inhibition [2] -3% | inhibition [3] -5% | outcome [5] | outcome [6] | outcome [7] | outcome [8]

CN(C)c1cc(NC(=O)Nc2ccc(SC(F)(F)F)cc2)c2ccccc2n1
active: growth inhibition [1] 100% | growth inhibition [4] 100%
inactive: inhibition [2] 22% | inhibition [3] -4% | outcome [5] | outcome [6] | outcome [7] | outcome [8]

Cc1[nH]c(C)c(-c2ccc(Oc3ccc(Cl)cc3Cl)cc2)c(=O)c1Br
active: growth inhibition [1] 94% | growth inhibition [4] 98%
inactive: inhibition [2] 3% | inhibition [3] -5% | outcome [5] | outcome [6] | outcome [7] | outcome [8]

COc1cc(Cc2cnc(N)nc2N)cc(OCCNC(=O)OCc2ccccc2)c1OC
inactive: growth inhibition [1] -3% | inhibition [2] 6% | inhibition [3] 4% | outcome [5] | outcome [6] | outcome [7] | outcome [8]
active: growth inhibition [4] 93%

CC(C)COc1ccc(Cl)cc1Cc1nc(-c2nc3ccc(CN4CCCCC4)cc3[nH]2)co1
active: growth inhibition [1] 70% | growth inhibition [4] 101%
inactive: inhibition [2] 49% | inhibition [3] -4% | outcome [5] | outcome [6] | outcome [7] | outcome [8]

O=S(=O)(NCCN1CCCC1)c1ccc(-c2cccc(CNCc3ccsc3)c2)s1
inactive: growth inhibition [1] 43% | inhibition [2] 42% | inhibition [3] 0% | outcome [5] | outcome [6] | outcome [7] | outcome [8]
active: growth inhibition [4] 90%

Cc1ccc(O)cc1Nc1ccnc2cc(-c3ccc(CN4CCCCC4)o3)ccc12
active: growth inhibition [1] 99% | growth inhibition [4] 100%
inactive: inhibition [2] 16% | inhibition [3] 0% | outcome [5] | outcome [6] | outcome [7] | outcome [8]

CCC(=O)N(c1ccccc1)C1CCN(CCCC(NC(=O)Nc2cc(C(F)(F)F)cc(C(F)(F)F)c2)c2ccc(Cl)c(Cl)c2)CC1 (stereo unspecified)
active: growth inhibition [4] 99%
inactive: growth inhibition [1] 18% | inhibition [2] 29% | inhibition [3] -5% | outcome [5] | outcome [6] | outcome [7] | outcome [8]

CCOc1cc(C2C(C(=O)OC(C)C)=C(C)NC3=C2C(=O)CC(c2ccc(Cl)cc2)C3)ccc1OC(C)=O (stereo unspecified)
inactive: growth inhibition [1] 20% | inhibition [2] 16% | inhibition [3] -3% | outcome [5] | outcome [6] | outcome [7] | outcome [8]
active: growth inhibition [4] 90%

CN(C)S(=O)(=O)c1ccc(N2CCN(CCC3(c4cccc(F)c4)CCN(C(=O)C(C)(C)C)CC3)CC2)c2nonc12
inactive: inhibition [2] 8% | inhibition [3] -1% | outcome [5] | outcome [6] | outcome [7] | outcome [8]
active: growth inhibition [1] 85% | growth inhibition [4] 91%

Cc1cc(N2CCC(C)CC2)nc2cc(O)ccc12
active: growth inhibition [4] 89%
inactive: growth inhibition [1] 41% | inhibition [2] 31% | inhibition [3] -1% | outcome [5] | outcome [6] | outcome [7] | outcome [8]

CCCCCN1CCC(NC(=O)c2ccc(C(=O)Nc3ccc(C(C)C)cc3)cc2)CC1
inactive: growth inhibition [1] 9% | inhibition [2] 41% | inhibition [3] -4% | outcome [5] | outcome [6] | outcome [7] | outcome [8]
active: growth inhibition [4] 98%

Cc1ccc2nc(C)cc(NN=Cc3cccc(F)c3)c2c1
inactive: inhibition [2] 6% | inhibition [3] -1% | outcome [5] | outcome [6] | outcome [7] | outcome [8]
active: growth inhibition [1] 99% | growth inhibition [4] 99%

Cc1cc(N[C@@H](Cc2ccccc2)C(=O)Nc2ccccc2)nc(NCCc2cccnc2)n1
inactive: inhibition [2] 32% | inhibition [3] -3% | outcome [5] | outcome [6] | outcome [7] | outcome [8]
active: growth inhibition [1] 57% | growth inhibition [4] 95%

Cn1cc(CCNc2ccnc(N3CCC(c4ncc[nH]4)CC3)n2)c2ccccc21
inactive: growth inhibition [1] 5% | inhibition [2] 12% | inhibition [3] 3% | outcome [5] | outcome [6] | outcome [7] | outcome [8]
active: growth inhibition [4] 92%

COC(=O)c1ccc(NC(=O)Nc2ccc(Cn3ncc(N4CCCNCC4)c(Cl)c3=O)cc2)cc1
active: growth inhibition [4] 83%
inactive: growth inhibition [1] 43% | inhibition [2] -1% | inhibition [3] -1% | outcome [5] | outcome [6] | outcome [7] | outcome [8]

Fc1ccccc1C=NNc1ccnc2ccc(C(F)(F)F)cc12
active: growth inhibition [1] 61% | growth inhibition [4] 100%
inactive: inhibition [2] 5% | inhibition [3] 3% | outcome [5] | outcome [6] | outcome [7] | outcome [8]

Cc1cc(NN=CC=Cc2ccccc2)c2ccc(F)cc2n1
inactive: growth inhibition [1] 30% | inhibition [2] 14% | inhibition [3] -3% | outcome [5] | outcome [6] | outcome [7] | outcome [8]
active: growth inhibition [4] 100%

NC1=NC(c2ccccc2)N(c2ccc(Cl)c(Cl)c2)C(N)=N1 (stereo unspecified)
active: growth inhibition [4] 94%
inactive: growth inhibition [1] 0% | inhibition [2] 13% | inhibition [3] -2% | outcome [5] | outcome [6] | outcome [7] | outcome [8]

COc1ccc(Nc2ncc3c(-c4cccc(NC(=O)Cc5ccncc5)c4)c[nH]c3n2)cc1OC
inactive: inhibition [2] 23% | inhibition [3] 1% | outcome [5] | outcome [6] | outcome [7] | outcome [8]
active: growth inhibition [1] 87% | growth inhibition [4] 99%

Cc1cccc2[nH]c(-c3cccc(-c4ccc(CN5CCCC5CN)cc4)c3)nc12 (stereo unspecified)
active: growth inhibition [4] 101%
inactive: growth inhibition [1] 47% | inhibition [2] 19% | inhibition [3] 3% | outcome [5] | outcome [6] | outcome [7] | outcome [8]

CCC(CC)(Cc1ccccc1)NC(=O)[C@H](Cc1ccc(OC)c(OC)c1)Nc1ccc(C#N)c2ccccc12
inactive: inhibition [2] 16% | inhibition [3] 0% | outcome [5] | outcome [6] | outcome [7] | outcome [8]
active: growth inhibition [1] 69% | growth inhibition [4] 90%

Cc1cc(NN=Cc2ccc(Cl)cc2)c2cc(C(F)(F)F)ccc2n1
active: growth inhibition [4] 91%
inactive: growth inhibition [1] 32% | inhibition [2] 0% | inhibition [3] -5% | outcome [5] | outcome [6] | outcome [7] | outcome [8]

Cc1cc(-c2ccc(CNCc3ccsc3)cc2)ccc1S(=O)(=O)NCCN1CCCC1
active: inhibition [2] 57% | growth inhibition [4] 99%
inactive: growth inhibition [1] 49% | inhibition [3] -1% | outcome [5] | outcome [6] | outcome [7] | outcome [8]

CCC[C@@H]([C@@H](CC1CCC(C)CC1)C(=O)N[C@@H](CCCNc1ncccn1)C(=O)Nc1nccs1)N(O)C=O (stereo partly specified)
inactive: inhibition [2] 10% | inhibition [3] 5% | outcome [5] | outcome [6] | outcome [7] | outcome [8]
active: growth inhibition [1] 98% | growth inhibition [4] 98%

COC(=O)c1cccc(N2CCN(CCCNC(=O)/C(=C/C=C/c3cc4cc(Cl)c(Cl)cc4[nH]3)OC)CC2)c1
active: growth inhibition [1] 59% | growth inhibition [4] 100%
inactive: inhibition [2] 38% | inhibition [3] -1% | outcome [5] | outcome [6] | outcome [7] | outcome [8]

CCCc1cc(C(C)=O)ccc1OCCCON1C(N)=NC(N)=NC1(C)C
active: growth inhibition [1] 96% | inhibition [2] 61% | growth inhibition [4] 96%
inactive: inhibition [3] 4% | outcome [5] | outcome [6] | outcome [7] | outcome [8]

COc1cc(OC)c2c(C)cc(NCCCn3ccnc3)nc2c1
inactive: growth inhibition [1] 22% | inhibition [2] 6% | inhibition [3] -2% | outcome [5] | outcome [6] | outcome [7] | outcome [8]
active: growth inhibition [4] 102%

Nc1ncc(-c2ccc3ncccc3c2)c(N)n1
inactive: growth inhibition [1] -1% | inhibition [3] 2% | outcome [5] | outcome [6] | outcome [7] | outcome [8]
active: inhibition [2] 55% | growth inhibition [4] 97%

O=C(Nc1ccccc1Br)N[C@@H]1CCN(c2ccnc3ccccc23)C1
active: growth inhibition [1] 90% | growth inhibition [4] 91%
inactive: inhibition [2] 25% | inhibition [3] 2% | outcome [5] | outcome [6] | outcome [7] | outcome [8]

CC(C)C(=O)NC(c1ccc(N(C)C)cc1)c1cc(Cl)c2cccnc2c1O (stereo unspecified)
inactive: inhibition [3] 2% | outcome [5] | outcome [6] | outcome [7] | outcome [8]
active: growth inhibition [1] 64% | inhibition [2] 61% | growth inhibition [4] 87%

COc1ccc(C=NNc2ccnc3ccccc23)c2ccccc12
inactive: inhibition [2] 27% | inhibition [3] 0% | outcome [5] | outcome [6] | outcome [7] | outcome [8]
active: growth inhibition [1] 98% | growth inhibition [4] 102%

Cc1[nH]c(C)c(-c2ccc(Oc3ccc(O)cc3)cc2)c(=O)c1Cl
inactive: inhibition [2] -2% | inhibition [3] -3% | outcome [5] | outcome [6] | outcome [7] | outcome [8]
active: growth inhibition [1] 87% | growth inhibition [4] 91%

FC(F)(F)c1ccc2c(C=Cc3ccncc3)c[nH]c2c1
active: growth inhibition [1] 76% | growth inhibition [4] 98%
inactive: inhibition [2] -12% | inhibition [3] -2% | outcome [5] | outcome [6] | outcome [7] | outcome [8]

N#Cc1ccc(CN2CCC(Oc3ccc(NC(=O)c4ccccc4)cc3Cl)CC2)cc1
active: growth inhibition [1] 65% | growth inhibition [4] 84%
inactive: inhibition [2] 21% | inhibition [3] 1% | outcome [5] | outcome [6] | outcome [7] | outcome [8]

O=c1cc(NCCCN(Cc2ccccc2)Cc2ccccc2)[nH]c2ccccc12
inactive: inhibition [2] 7% | inhibition [3] -3% | outcome [5] | outcome [6] | outcome [7] | outcome [8]
active: growth inhibition [1] 93% | growth inhibition [4] 100%

CO/C(=C\C=C\c1cc2cc(Cl)c(Cl)cc2[nH]1)C(=O)NCCCN1CCN(C2CCCCC2)CC1
inactive: inhibition [3] -3% | outcome [5] | outcome [6] | outcome [7] | outcome [8]
active: growth inhibition [1] 97% | inhibition [2] 60% | growth inhibition [4] 99%

Cc1ccc(NC(=S)N2CCCN(CCCCCNC(=O)/C=C/c3ccc(Cl)c(Cl)c3)CC2)cc1Cl
inactive: growth inhibition [1] 5% | inhibition [2] 14% | inhibition [3] 5% | outcome [5] | outcome [6] | outcome [7] | outcome [8]
active: growth inhibition [4] 93%

CN1CCN(CC(O)CNC(=O)Nc2ccc(Cl)cc2)CC1 (stereo unspecified)
active: growth inhibition [1] 98% | growth inhibition [4] 99%
inactive: inhibition [2] 1% | inhibition [3] -3% | outcome [5] | outcome [6] | outcome [7] | outcome [8]

CCOC(=O)NCC(=O)Nc1cccc(-c2cccc(-c3nc4c(C)cccc4[nH]3)c2)c1
inactive: growth inhibition [1] 35% | inhibition [2] 14% | inhibition [3] 1% | outcome [5] | outcome [6] | outcome [7] | outcome [8]
active: growth inhibition [4] 88%

COc1ccccc1C1CCN(C2CCC(NC(=O)/C=C/c3ccc(C(F)(F)F)cc3F)CC2)CC1 (stereo unspecified)
inactive: growth inhibition [1] 2% | inhibition [3] 2% | outcome [5] | outcome [6] | outcome [7] | outcome [8]
active: inhibition [2] 63% | growth inhibition [4] 95%

NC(=O)c1cc2nc(Nc3ccc(F)cc3)nc(Nc3ccc(S(N)(=O)=O)cc3)c2[nH]1
active: growth inhibition [1] 99% | growth inhibition [4] 101%
inactive: inhibition [2] 2% | inhibition [3] 4% | outcome [5] | outcome [6] | outcome [7] | outcome [8]
